An excerpt weighted towards active compounds, which were near 5.9% of everything screened.
AHR act – human AHR activation; P35869; AHR-responsive luciferase reporter cells, luminescence; activation, % at 5 µM; actives 2.5% (n = 320,000); AID 2796; in the data active = activation above about 47%;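 also: 0% = vehicle wells and 100% = reference agonist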
HSF1 activator – increases HSF-1 driven luciferase reporter signal. NIH3T3-HGL HSF-1 luciferase reporter, MG132, 8 h; 100% = twice DMSO control signal. activation, % at 9 µM. actives 1.7% (n = 300,000). AID 504408;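 active = mean replicate activation of at least 50% with a set share of replicates each reaching 50%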;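 also: 0% = median of the neutral control wells and 100% = twice that signal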
HSP90 refold inh – inhibitors of HSP90 luciferase refolding in rabbit reticulocyte lysate; inhibition, % at 5.6 µM; AID 1789; luciferase refolding luminescence, 3 h; actives 0.91% (n = 290,000);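 active = inhibition above the screen-wide mean plus 3 SD, computed separately per campaign, cut at about 16% in these data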;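 also: 0% = DMSO wells and 100% = 60 µM geldanamycin wells; inhibitors lower the luminescence because luciferase stays unfolded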
FXN GAA850 act – activators of GAA850 frataxin (FXN) promoter; AID 540364; activation, % at 6 µM; HEK293 lucGAA850 FXN promoter luciferase reporter, 24 h; percent of 10 µM SAHA response; actives 0.56% (n = 360,000);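 active = activation above the average of all compounds screened plus 3 SD, cutoff fixed separately per campaign, cut at about 7.5% in these data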;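 also: 0% = DMSO wells and 100% = 10 µM SAHA wells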
DAX1 inh – inhibits human nuclear receptor DAX1; P51843; HEK293 Gal4-DAX1 luciferase reporter, luminescence; inhibition, % at 6.75 µM; actives 0.99% (n = 340,000);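 active = inhibition above the mean over all tested compounds plus 3 SD, cut at about 4.2% in these data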;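 also: 0% = DAX1-transfected cells with DMSO and 100% = empty-vector control cells with DMSO; inhibition shows as a rise in luminescence from relieved DAX1 repression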
Target sequence (P51843 207-470 limits assumed): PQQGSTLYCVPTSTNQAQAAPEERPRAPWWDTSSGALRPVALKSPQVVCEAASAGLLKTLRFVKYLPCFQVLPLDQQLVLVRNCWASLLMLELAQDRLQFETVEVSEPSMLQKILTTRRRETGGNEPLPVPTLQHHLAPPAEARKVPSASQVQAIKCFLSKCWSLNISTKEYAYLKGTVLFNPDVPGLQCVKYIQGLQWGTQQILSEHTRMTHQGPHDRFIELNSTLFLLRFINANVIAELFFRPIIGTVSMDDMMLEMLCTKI
HSF1 inh – HSF1 inhibition; NIH3T3-HGL HSE-luciferase, MG132-induced, luminescence 8 h; stronger effect = lower value; activity change, negative = inhibition, % at 7.5 µM (by protocol); actives 0.77% (n = 300,000); AID 2098;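 active = more than half of replicate wells show activity change below -50%, luminescence cut by over half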;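 also: luciferase reports HSF-1 transcriptional activity via heat shock element; 0% = median of DMSO wells and -100% = zero luminescence signal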
The depositor's hits bear a star.

`CC(C)c1ccc(NC2CCCN(C(=O)c3ccc(N4CCOCC4)cc3)C2)cc1` (stereo unspecified) gave AHR act 2, HSF1 activator 5, HSP90 refold inh 0, FXN GAA850 act 0, DAX1 inh -1 and HSF1 inh 9.
For O=C(COC(=O)c1ccc(F)c(S(=O)(=O)N2CCOCC2)c1)NCc1ccc(F)cc1 the results were AHR act 2, FXN GAA850 act 0 and DAX1 inh 3.
`Cn1c(CC2C(=O)Nc3ccc(Br)cc32)nc2ccccc2c1=O` (stereo unspecified) gave AHR act 50*, HSF1 activator -3, HSP90 refold inh 3, FXN GAA850 act -3, DAX1 inh -1 and HSF1 inh -2.
For CN(C)c1ccc(C=NNc2ccccn2)c(Cl)c1 the results were FXN GAA850 act 4 and DAX1 inh 2.
Screening Cc1ccc(/C=C/C(=O)N2CCCC(C)C2)cc1 (stereo unspecified) returned AHR act 1, HSF1 activator 65*, HSP90 refold inh 10, FXN GAA850 act 2, DAX1 inh 0 and HSF1 inh 24.
Screening Cc1ccc(N2C(=O)c3ccc(N)cc3C2=O)cc1 returned AHR act 51*, HSF1 activator 28, HSP90 refold inh 2, FXN GAA850 act 4, DAX1 inh 0 and HSF1 inh 22.
For COCCN(C(=O)c1ccco1)c1nc(-c2ccccc2)cs1 the results were AHR act 19, HSF1 activator -2, HSP90 refold inh 0, FXN GAA850 act 3, DAX1 inh -2 and HSF1 inh -4.
Screening COC(=O)c1ccc(OC(=O)CS(=O)c2ccccc2[N+](=O)[O-])cc1 (stereo unspecified) returned AHR act 22, HSF1 activator 24, HSP90 refold inh 1, FXN GAA850 act 1, DAX1 inh 0 and HSF1 inh 9.
`CCNC(=O)C1CCCN(C(=O)c2ccc(C)c(F)c2)CC1` (stereo unspecified) gave FXN GAA850 act 2.
For COc1ccc(-c2csc(/C=C/c3ccc4c(c3)OCO4)n2)cc1OC the results were AHR act 54*, HSF1 activator 39, HSP90 refold inh -3, FXN GAA850 act 5, DAX1 inh 1 and HSF1 inh 26.
For CC(C)C[C@H](NC(=O)N1CCCCCC1)C(=O)O the results were AHR act 1, HSF1 activator -63, HSP90 refold inh 3, FXN GAA850 act -2, DAX1 inh 0 and HSF1 inh -51*.
For CN(CC(=O)Nc1ccccc1C(F)(F)F)C(=O)c1ccc(N2C(=O)CCC2=O)cc1 the results were AHR act 0, HSF1 activator -10, FXN GAA850 act 2, DAX1 inh 4.5* and HSF1 inh -5.
Screening CC(C)C[C@@H](CN1C(=O)C(=O)NC[C@@H]1CC(C)C)NC(=O)Cc1ccccc1 returned AHR act -2, FXN GAA850 act 0 and DAX1 inh 0.
`CCc1ccc(N2CC34C=CC(O3)C(C(=O)OC(C)C)C4C2=O)cc1` (stereo unspecified) gave AHR act 1, HSF1 activator 6, HSP90 refold inh -2, FXN GAA850 act 0, DAX1 inh 1 and HSF1 inh 2.
`COc1ccc(C(C[N+](=O)[O-])C2(c3ccc(OC)c(OC)c3)C(=O)c3ccccc3C2=O)cc1` (stereo unspecified) gave AHR act 1, HSF1 activator 214*, HSP90 refold inh 1, FXN GAA850 act 7, DAX1 inh -1 and HSF1 inh 146.
Cc1ccc(Cn2cccc(-c3nc4ccccc4s3)c2=O)cc1 was read as AHR act 9, HSF1 activator 106*, HSP90 refold inh -2, FXN GAA850 act 2, DAX1 inh 3 and HSF1 inh 53.
Screening Nc1nc(NCC2CCCO2)nc(Nc2ccc(Cl)cc2)c1[N+](=O)[O-] (stereo unspecified) returned AHR act 68*, HSF1 activator 6, HSP90 refold inh -1, FXN GAA850 act 0, DAX1 inh 0 and HSF1 inh 0.
For CCCC(C)NS(=O)(=O)c1ccccc1 (stereo unspecified) the results were AHR act -1, HSF1 activator -68, HSP90 refold inh -4, FXN GAA850 act 2, DAX1 inh -1 and HSF1 inh -59*.
Screening CCOC(=O)Cn1nc(C)c(NC(=O)COc2ccc([N+](=O)[O-])cc2)c1C returned AHR act 2, HSF1 activator -63, HSP90 refold inh -3, FXN GAA850 act 0, DAX1 inh 0 and HSF1 inh -53*.
COc1ccc(C(=O)N/C(=C\c2cccs2)c2nc3ccccc3[nH]2)cc1OC was read as AHR act 20, HSF1 activator -70, HSP90 refold inh -1, FXN GAA850 act 1, DAX1 inh 0 and HSF1 inh -60*.
For COc1ccc2ccc(C(C)(C(C)=O)C(=O)OC(C)C)cc2c1 (stereo unspecified) the results were AHR act 2, FXN GAA850 act -1 and DAX1 inh 1.
`CCOc1cc(C(=O)Nc2ccc(S(=O)(=O)N3CCCCC3)cc2)ccc1OCC(=O)N1CCOCC1` gave AHR act -1, HSF1 activator 1, FXN GAA850 act 1, DAX1 inh -1 and HSF1 inh 1.
For COc1ccc(OC)c(-c2csc(NC(=O)C3=COCCO3)n2)c1 the results were AHR act 50*, HSF1 activator 35, FXN GAA850 act 3, DAX1 inh -1 and HSF1 inh 10.
BrC(/C=C\c1ccccc1)=N/Nc1nc(N2CCOCC2)nc(N2CCOCC2)n1 was read as AHR act 1, HSF1 activator 176*, HSP90 refold inh 0, FXN GAA850 act 7, DAX1 inh -2 and HSF1 inh 104.
CCOC(=O)c1c(NC(=O)COC(=O)c2cccnc2OCC)sc(C(=O)N(CC)CC)c1C was read as AHR act 6, FXN GAA850 act 1 and DAX1 inh -2.
`COc1ccccc1CNc1nc(NCc2ccc3occc3c2)c2sccc2n1` gave FXN GAA850 act 0.
Cc1ccccc1OC(=O)c1cccc(S(=O)(=O)N2CCN(C)CC2)c1 was read as AHR act 1, FXN GAA850 act 0 and DAX1 inh 0.
Screening O=c1c2ccccc2nc(/C=C/c2ccc(Br)cc2)n1CCO returned AHR act 4, HSF1 activator 18, FXN GAA850 act 2 and HSF1 inh 2.
Screening Cn1c(=O)n(Cc2ccc(F)cc2)c(=O)c2c1nc1n2CCN1Cc1ccco1 returned AHR act 2, HSF1 activator 3, HSP90 refold inh -2, FXN GAA850 act -2, DAX1 inh 0 and HSF1 inh 1.
